Measured values reported in article PMC7826789 (International Journal of Molecular Sciences, 2021).

How the values were obtained:
Settings in all cases: Compound Concentration (nM):1000
[1] = tested on: TXK
[2] = tested on: TYK2(JH1domain-catalytic)
[3] = tested on: TYK2(JH2domain-pseudokinase)
[4] = tested on: TYRO3
[5] = tested on: ULK1
[6] = tested on: ULK2
[7] = tested on: ULK3
[8] = tested on: T1, VEGFR2
T1 construct: gene KDR

[9] = tested on: T2, VPS34
T2 construct: gene PIK3C3

[10] = tested on: VRK2
[11] = tested on: WEE1
[12] = tested on: WEE2
[13] = tested on: WNK1
[14] = tested on: WNK2
[15] = tested on: WNK3
[16] = tested on: WNK4
[17] = tested on: T3, YANK1
T3 construct: gene STK32A

[18] = tested on: T4, YANK2
T4 construct: gene STK32B

[19] = tested on: T5, YANK3
T5 construct: gene STK32C

[20] = tested on: T6, YES
T6 construct: gene YES1
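Note: KINOMEscan scanMAX binding as percent activity remaining versus control; lower means stronger binding.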

| Structure (SMILES) | Percent Control [1] | Percent Control [2] | Percent Control [3] | Percent Control [4] | Percent Control [5] | Percent Control [6] | Percent Control [7] | Percent Control [8] | Percent Control [9] | Percent Control [10] | Percent Control [11] | Percent Control [12] | Percent Control [13] | Percent Control [14] | Percent Control [15] | Percent Control [16] | Percent Control [17] | Percent Control [18] | Percent Control [19] | Percent Control [20] |
| --- | --- | --- | --- | --- | --- | --- | --- | --- | --- | --- | --- | --- | --- | --- | --- | --- | --- | --- | --- | --- |
| C[C@@H](Oc1cc(-n2cnc3ccc(OC4CCN(C)CC4)cc32)sc1C(N)=O)c1ccccc1Cl [GSK579289A] | 60% | 100% | 93% | 92% | 71% | 44% | 100% | 64% | 29% | 95% | 40% | 87% | 32% | 7.1% | 26% | 2.7% | 77% | 100% | 100% | 87% |
| COC(=O)Nc1nc2ccc(Oc3ccc(NC(=O)Nc4cc(C(F)(F)F)ccc4F)cc3)cc2s1.Cl [GW693917A] | 77% | 100% | 100% | 71% | 62% | 84% | 78% | 13% | 76% | 73% | 87% | 100% | 76% | 100% | 100% | 67% | 100% | 100% | 94% | 51% |
| Cl.O=C(Nc1ccc(Oc2ccc3[nH]c(NC(=O)c4ccco4)nc3c2)cc1)Nc1cc(C(F)(F)F)ccc1F [GW683134A] | 80% | 100% | 100% | 71% | 100% | 89% | 62% | 20% | 100% | 100% | 100% | 100% | 90% | 100% | 100% | 100% | 82% | 100% | 100% | 61% |
| Cc1cc(O)cc(C)c1/C=C/c1cncc(C(N)=O)c1 [GW435821X] | 100% | 100% | 90% | 100% | 100% | 97% | 98% | 87% | 100% | 100% | 100% | 100% | 100% | 100% | 93% | 100% | 100% | 100% | 100% | 100% |
| COc1cc(C)c(N(C)C(=O)CN(C)C)cc1Nc1nc(Nc2cccc(F)c2C(N)=O)c2cc[nH]c2n1 [GSK2219385] | 90% | 100% | 100% | 100% | 72% | 80% | 100% | 100% | 82% | 62% | 100% | 90% | 100% | 100% | 100% | 81% | 87% | 100% | 85% | 96% |
| COc1ccccc1-c1cc(/C=C2\C(=O)Nc3ncc(Br)cc32)cc(Br)c1O [GW442130X] | 100% | 76% | 100% | 100% | 85% | 100% | 78% | 100% | 77% | 89% | 100% | 100% | 100% | 100% | 98% | 100% | 92% | 94% | 100% | 100% |
| COc1cc(C=NNc2ncnc3c2cnn3-c2ccccc2)ccc1O [GW513184X] | 100% | 47% | 8% | 100% | 100% | 100% | 67% | 95% | 100% | 100% | 96% | 100% | 97% | 100% | 100% | 100% | 89% | 100% | 100% | 74% |
| Cl.O=C(O[C@H]1CN[C@H](C#Cc2cc3ncnc(Nc4ccc5c(cnn5Cc5ccccc5)c4)c3s2)C1)N1CCOCC1 [GSK200398A] | 83% | 100% | 97% | 100% | 62% | 86% | 91% | 89% | 98% | 87% | 89% | 96% | 80% | 94% | 100% | 95% | 100% | 100% | 100% | 98% |
| COc1ccc(COc2ccc(Cc3cnc(N)nc3N)cc2OC)cc1 [GW632580X] | 90% | 100% | 100% | 71% | 90% | 90% | 96% | 85% | 67% | 81% | 98% | 83% | 98% | 84% | 92% | 82% | 100% | 100% | 100% | 82% |
| CC1=C(C(=O)Nc2ccc3[nH]ncc3c2)C(c2ccc3ccccc3c2)CC(=O)N1 (stereo not drawn) [GSK270822A] | 91% | 10% | 58% | 83% | 82% | 79% | 93% | 90% | 79% | 36% | 93% | 62% | 92% | 85% | 86% | 76% | 83% | 88% | 96% | 68% |
| CN(C)c1cc2c(Nc3ccc4c(cnn4Cc4ccccc4)c3)ncnc2cn1 [GW282974X] | 89% | 100% | 100% | 100% |  | 85% | 91% | 94% | 78% | 81% | 83% | 72% | 100% | 100% | 100% | 91% | 100% | 100% | 100% | 67% |
| NS(=O)(=O)c1ccc(N/N=C2\C(=O)Nc3ccc(C(=O)NCc4ccncc4)cc32)cc1 [GW300657X] | 100% | 70% | 31% | 80% | 15% | 26% | 31% | 84% | 71% | 74% | 93% | 59% | 92% | 78% | 95% | 73% | 100% | 100% | 100% | 100% |
| CCS(=O)(=O)c1ccc(OC)c(Nc2ncc(-c3cccc(F)c3)o2)c1 [GW621970X] | 42% | 100% | 100% | 73% | 88% | 95% | 100% | 2.4% | 100% | 93% | 100% | 100% | 90% | 100% | 97% | 100% | 100% | 100% | 100% | 43% |
| NS(=O)(=O)c1ccc(N/N=C2\C(=O)Nc3ccc(Cl)cc32)cc1 [GW280670X] | 100% | 98% | 100% | 100% | 100% | 100% | 100% | 52% | 100% | 100% | 100% | 100% | 99% | 100% | 100% | 100% | 100% | 100% | 100% | 100% |
| C/C(Nc1ccc(S(N)(=O)=O)cc1)=C1/C(=O)Nc2ccccc21 [GW335962X] | 100% | 77% | 100% | 100% | 62% | 52% | 83% | 1.2% | 81% | 80% | 100% | 95% | 90% | 93% | 100% | 100% | 100% | 100% | 88% | 100% |
| COc1cc2ncnc(Nc3ccc4c(cnn4Cc4ccccc4)c3)c2cc1OC.Cl [GW282449A] | 100% | 100% | 100% | 51% | 74% | 100% | 100% | 79% | 100% | 100% | 100% | 100% | 94% | 100% | 100% | 100% | 100% | 100% | 100% | 67% |
| NS(=O)(=O)c1ccc(N/N=C2\C(=O)Nc3ccc(C(=O)NCCc4c[nH]cn4)cc32)cc1 [GW300660X] | 100% | 81% | 84% | 100% | 38% | 37% | 65% | 79% | 86% | 100% | 100% | 100% | 100% | 100% | 95% | 100% | 100% | 100% | 100% | 100% |
| Cl.c1ccc(Cc2nc3ccc(Nc4ncnc5ccccc45)cc3[nH]2)cc1 [GR269666A] | 100% | 100% | 100% | 90% | 67% | 100% | 93% | 72% | 100% | 100% | 100% | 100% | 100% | 100% | 100% | 100% | 100% | 100% | 100% | 100% |
| COc1cc(/C=N/Nc2ncnc3[nH]ncc23)ccc1O [GW578748X] | 83% | 43% | 0.2% | 99% | 48% | 43% | 6.1% | 52% | 87% | 100% | 100% | 80% | 100% | 70% | 64% | 100% | 100% | 100% | 100% | 87% |
| CCc1ccc(Oc2nccc(-c3c(-c4ccc(F)cc4)ncn3C3CCNCC3)n2)cc1 [SB-242719] | 91% | 100% | 100% | 62% | 92% | 77% | 92% | 100% | 64% | 69% | 100% | 100% | 80% | 97% | 89% | 67% | 8.8% | 13% | 32% | 78% |
